# The full data set covers some 7,900 targets. This sample favours those with a hit. About 0.6% of all pairs of compound and target were hits. A number with no mark means an inactive call.
# Tests used:
# Test in all cases: log2 fold change, soluble protein after heating vs DMSO (PISA); higher = thermal stabilisation; K562 cells, 10 uM, 30 min; active = over 0.2 and 3.5 SD of the protein, either way, in both replicates (recomputed)
# [1] = compound: CC1=C(C=C(C=C1)NC(=O)C2=CC(=CC=C2)C(C)(C)C#N)NC3=CC4=C(C=C3)N=CN(C4=O)C
# Summary of the method: (§1)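 Aliquots of K562 cells (2×10^6 cells/mL) treated with 10 μM compound for 30 min were heated for 3 min over 48°C-58°C. After pooling and extraction in PBS with 0.5% NP-40 at 4°C, soluble protein from a 21,000xg, 90 min spin was quantified by TMTpro 16plex LC-MS/MS with channel sums equalised. Thermal stability is expressed against control samples, from duplicates, as a log2 fold change.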
# [2] = compound: CC1=C(C=C(C=C1)NC(=O)C2=CC(=CC=C2)N(C)C)NC(=O)C3=CC=C(C=C3)O
# Summary of the method: as §1
# [3] = compound: CC1=CC=C(C=C1)SC2=C3C=C(SC3=CN=C2)C(=O)N
# Summary of the method: as §1
# [4] = compound: CC1=NC(=CC=C1)C2=C(N=C(N2)C(C)(C)C)C3=CC4=NC=CN=C4C=C3
# Summary of the method: as §1
# [5] = compound: CCCCN(Cc1ccc(C(=O)NO)cc1)C(=O)Nc1ccccc1 [Nexturastat A]
# Summary of the method: as §1
# [6] = compound: CCCS(=O)(=O)Nc1ccc(F)c(C(=O)c2c[nH]c3ncc(-c4ccc(Cl)cc4)cc23)c1F [vemurafenib]
# Summary of the method: as §1
# [7] = compound: CCCS(=O)(=O)Nc1ccc(F)c(C(=O)c2c[nH]c3ncc(Cl)cc23)c1F
# Summary of the method: as §1
# [8] = compound: CCCc1cc(C)[nH]c(=O)c1CNC(=O)c1cc(-c2ccnc(N3CCN(C)CC3)c2)cc2c1cnn2C(C)C
# Summary of the method: as §1
# [9] = compound: CCN(CC)Cc1ccc2cc(COC(=O)Nc3ccc(C(=O)NO)cc3)ccc2c1 [givinostat]
# Summary of the method: as §1
# [10] = compound: CCN(CCCOc1ccc2c(Nc3cc(CC(=O)Nc4cccc(F)c4)[nH]n3)ncnc2c1)CCOP(=O)(O)O [barasertib]
# Summary of the method: as §1
# Chain of UniProt P54709 (P54709 whole entry, looked up): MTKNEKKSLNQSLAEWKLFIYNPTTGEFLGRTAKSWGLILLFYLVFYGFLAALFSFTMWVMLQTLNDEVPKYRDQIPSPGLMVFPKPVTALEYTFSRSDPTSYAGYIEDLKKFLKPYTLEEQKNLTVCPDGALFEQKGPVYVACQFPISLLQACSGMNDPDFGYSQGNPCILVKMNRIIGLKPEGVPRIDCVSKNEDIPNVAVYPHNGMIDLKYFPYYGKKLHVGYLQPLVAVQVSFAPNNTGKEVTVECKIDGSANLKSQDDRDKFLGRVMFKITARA
# Chain of UniProt Q8NHH9 (Q8NHH9 whole entry, looked up): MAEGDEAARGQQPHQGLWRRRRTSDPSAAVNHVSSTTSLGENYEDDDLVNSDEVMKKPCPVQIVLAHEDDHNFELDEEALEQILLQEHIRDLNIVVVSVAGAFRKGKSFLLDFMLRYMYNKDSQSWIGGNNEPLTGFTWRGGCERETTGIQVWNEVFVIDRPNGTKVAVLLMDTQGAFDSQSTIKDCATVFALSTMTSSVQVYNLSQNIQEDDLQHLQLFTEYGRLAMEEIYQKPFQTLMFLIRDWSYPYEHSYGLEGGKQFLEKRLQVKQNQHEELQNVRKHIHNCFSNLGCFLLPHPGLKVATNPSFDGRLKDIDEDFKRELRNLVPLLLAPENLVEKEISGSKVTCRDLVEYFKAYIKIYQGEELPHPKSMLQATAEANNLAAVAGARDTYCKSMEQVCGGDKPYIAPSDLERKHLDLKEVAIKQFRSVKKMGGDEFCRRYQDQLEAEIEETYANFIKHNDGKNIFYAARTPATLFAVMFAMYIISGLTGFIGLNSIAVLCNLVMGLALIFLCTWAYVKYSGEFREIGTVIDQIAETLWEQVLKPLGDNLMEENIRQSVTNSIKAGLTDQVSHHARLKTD
# Chain of UniProt Q8WV93 (Q8WV93 whole entry, looked up): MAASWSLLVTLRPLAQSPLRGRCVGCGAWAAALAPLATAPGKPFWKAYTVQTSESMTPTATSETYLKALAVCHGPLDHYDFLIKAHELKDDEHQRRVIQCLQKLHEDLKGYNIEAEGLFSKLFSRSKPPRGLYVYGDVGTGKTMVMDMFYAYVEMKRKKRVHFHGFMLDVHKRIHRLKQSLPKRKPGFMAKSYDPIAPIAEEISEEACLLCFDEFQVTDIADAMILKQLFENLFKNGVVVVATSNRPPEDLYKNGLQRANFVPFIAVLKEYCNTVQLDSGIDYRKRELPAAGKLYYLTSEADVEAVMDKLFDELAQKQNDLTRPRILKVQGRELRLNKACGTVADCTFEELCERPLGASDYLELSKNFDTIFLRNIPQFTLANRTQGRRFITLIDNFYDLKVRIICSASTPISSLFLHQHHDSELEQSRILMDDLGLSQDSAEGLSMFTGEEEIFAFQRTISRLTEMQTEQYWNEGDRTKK
# Chain of UniProt P11310 (P11310 whole entry, looked up): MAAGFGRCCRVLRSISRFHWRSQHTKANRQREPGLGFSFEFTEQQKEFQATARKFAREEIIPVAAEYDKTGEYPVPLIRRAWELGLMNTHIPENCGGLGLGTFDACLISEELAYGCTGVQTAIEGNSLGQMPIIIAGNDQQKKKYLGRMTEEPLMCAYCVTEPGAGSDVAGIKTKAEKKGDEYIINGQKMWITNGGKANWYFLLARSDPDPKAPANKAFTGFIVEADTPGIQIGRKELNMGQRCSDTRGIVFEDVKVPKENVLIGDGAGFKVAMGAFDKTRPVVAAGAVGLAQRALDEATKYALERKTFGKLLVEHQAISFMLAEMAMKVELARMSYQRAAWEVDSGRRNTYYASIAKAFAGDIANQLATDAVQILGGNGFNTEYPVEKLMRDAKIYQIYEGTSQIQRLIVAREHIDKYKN
# Chain of UniProt Q9UBL3 (Q9UBL3 whole entry, looked up): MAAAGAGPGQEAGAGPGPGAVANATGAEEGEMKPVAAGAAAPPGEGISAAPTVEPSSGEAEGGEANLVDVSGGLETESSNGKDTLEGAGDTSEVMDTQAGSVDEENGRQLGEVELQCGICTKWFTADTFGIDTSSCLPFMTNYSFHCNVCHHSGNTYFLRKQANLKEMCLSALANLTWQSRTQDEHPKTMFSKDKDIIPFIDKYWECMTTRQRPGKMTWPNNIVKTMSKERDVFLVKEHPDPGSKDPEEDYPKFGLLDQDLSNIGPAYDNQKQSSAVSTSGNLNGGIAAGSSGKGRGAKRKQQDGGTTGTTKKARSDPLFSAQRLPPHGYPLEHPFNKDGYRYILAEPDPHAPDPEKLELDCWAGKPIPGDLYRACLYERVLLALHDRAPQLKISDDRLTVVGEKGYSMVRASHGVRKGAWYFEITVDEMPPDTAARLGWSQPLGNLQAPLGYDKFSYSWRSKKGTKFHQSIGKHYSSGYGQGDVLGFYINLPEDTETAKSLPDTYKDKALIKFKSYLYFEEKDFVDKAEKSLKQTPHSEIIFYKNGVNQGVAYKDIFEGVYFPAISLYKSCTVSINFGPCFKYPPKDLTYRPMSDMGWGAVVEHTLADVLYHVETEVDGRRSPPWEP
# Chain of UniProt Q13795 (Q13795 whole entry, looked up): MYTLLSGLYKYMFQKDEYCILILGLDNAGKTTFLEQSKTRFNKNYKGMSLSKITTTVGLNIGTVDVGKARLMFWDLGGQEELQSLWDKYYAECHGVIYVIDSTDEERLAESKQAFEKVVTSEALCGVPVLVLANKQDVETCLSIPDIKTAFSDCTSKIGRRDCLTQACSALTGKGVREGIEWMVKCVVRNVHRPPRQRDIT
# Chain of UniProt Q13685 (Q13685 whole entry, looked up): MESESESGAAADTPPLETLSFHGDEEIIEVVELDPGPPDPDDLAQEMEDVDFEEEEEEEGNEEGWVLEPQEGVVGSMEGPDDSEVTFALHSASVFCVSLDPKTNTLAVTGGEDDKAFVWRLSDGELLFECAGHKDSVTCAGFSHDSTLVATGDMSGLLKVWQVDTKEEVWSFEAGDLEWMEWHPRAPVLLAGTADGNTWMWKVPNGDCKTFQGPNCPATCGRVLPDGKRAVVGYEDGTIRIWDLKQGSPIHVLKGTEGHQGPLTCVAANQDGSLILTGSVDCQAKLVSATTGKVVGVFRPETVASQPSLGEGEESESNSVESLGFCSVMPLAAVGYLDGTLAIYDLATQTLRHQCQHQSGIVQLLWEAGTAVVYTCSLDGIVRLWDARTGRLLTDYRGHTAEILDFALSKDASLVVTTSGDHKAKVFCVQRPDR
# Chain of UniProt O43861 (O43861 whole entry, looked up): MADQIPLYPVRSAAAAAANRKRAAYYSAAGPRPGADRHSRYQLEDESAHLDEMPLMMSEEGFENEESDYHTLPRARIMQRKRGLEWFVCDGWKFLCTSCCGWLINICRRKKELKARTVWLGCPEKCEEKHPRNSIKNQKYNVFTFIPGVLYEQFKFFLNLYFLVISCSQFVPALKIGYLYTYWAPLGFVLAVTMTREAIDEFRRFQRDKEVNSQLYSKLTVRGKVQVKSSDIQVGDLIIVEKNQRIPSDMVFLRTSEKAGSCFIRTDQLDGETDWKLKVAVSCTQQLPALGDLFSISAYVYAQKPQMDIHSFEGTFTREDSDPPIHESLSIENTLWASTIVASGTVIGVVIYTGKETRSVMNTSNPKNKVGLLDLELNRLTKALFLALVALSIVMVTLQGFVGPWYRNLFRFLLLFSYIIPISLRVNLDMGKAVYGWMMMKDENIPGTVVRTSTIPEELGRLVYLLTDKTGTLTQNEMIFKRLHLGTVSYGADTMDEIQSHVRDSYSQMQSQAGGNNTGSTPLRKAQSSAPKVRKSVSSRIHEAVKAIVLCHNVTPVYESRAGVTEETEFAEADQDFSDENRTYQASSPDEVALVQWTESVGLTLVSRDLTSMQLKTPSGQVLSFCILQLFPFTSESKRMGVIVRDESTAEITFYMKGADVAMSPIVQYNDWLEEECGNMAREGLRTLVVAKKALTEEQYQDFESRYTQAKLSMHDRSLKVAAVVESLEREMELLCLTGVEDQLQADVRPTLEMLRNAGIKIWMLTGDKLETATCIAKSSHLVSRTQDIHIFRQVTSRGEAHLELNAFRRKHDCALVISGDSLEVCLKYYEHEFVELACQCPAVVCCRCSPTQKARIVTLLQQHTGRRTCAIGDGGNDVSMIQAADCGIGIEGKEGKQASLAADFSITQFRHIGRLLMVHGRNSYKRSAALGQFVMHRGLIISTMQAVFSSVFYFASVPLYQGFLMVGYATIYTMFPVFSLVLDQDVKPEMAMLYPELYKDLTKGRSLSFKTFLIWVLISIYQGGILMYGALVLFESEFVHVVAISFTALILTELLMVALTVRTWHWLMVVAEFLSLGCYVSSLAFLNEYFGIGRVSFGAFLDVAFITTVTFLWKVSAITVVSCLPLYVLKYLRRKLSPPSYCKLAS
# Chain of UniProt Q9NUQ2 (Q9NUQ2 whole entry, looked up): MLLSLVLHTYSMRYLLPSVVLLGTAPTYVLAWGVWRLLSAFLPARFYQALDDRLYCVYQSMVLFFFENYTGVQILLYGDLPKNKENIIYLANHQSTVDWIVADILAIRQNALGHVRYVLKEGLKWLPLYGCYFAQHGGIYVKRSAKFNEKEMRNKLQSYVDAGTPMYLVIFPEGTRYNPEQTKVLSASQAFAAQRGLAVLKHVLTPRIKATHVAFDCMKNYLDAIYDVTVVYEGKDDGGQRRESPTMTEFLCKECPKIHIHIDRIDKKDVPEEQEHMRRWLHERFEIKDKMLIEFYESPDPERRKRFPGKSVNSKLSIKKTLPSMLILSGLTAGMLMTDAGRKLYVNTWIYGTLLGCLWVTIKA
# Chain of UniProt P00966 (P00966 whole entry, looked up): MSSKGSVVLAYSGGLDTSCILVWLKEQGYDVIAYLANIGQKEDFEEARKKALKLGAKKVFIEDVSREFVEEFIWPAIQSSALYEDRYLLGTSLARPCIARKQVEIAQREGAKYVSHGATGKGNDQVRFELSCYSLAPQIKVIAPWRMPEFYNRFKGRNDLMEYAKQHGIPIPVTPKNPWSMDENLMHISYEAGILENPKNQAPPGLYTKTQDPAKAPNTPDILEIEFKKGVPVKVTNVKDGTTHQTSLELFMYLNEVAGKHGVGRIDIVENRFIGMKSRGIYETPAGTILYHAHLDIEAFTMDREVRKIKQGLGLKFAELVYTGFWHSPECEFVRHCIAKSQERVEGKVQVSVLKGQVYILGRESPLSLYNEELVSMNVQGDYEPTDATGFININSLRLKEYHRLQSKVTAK
Target,log2 fold change [1],log2 fold change [2],log2 fold change [3],log2 fold change [4],log2 fold change [5],log2 fold change [6],log2 fold change [7],log2 fold change [8],log2 fold change [9],log2 fold change [10]
AURKA (UniProt O14965),-0.008,-0.041,-0.011,-0.036,0.096,-0.026,0.006,0.01,0.257,0.114
ATOX1 (UniProt O00244),0.056,-0.065,0.275,0.239,-0.037,0.054,0.372,0.28,-0.072,-0.025
ARL2BP (UniProt Q9Y2Y0),0.154,-0.033,0.012,0.281,0.043,-0.031,0.071,0.102,-0.041,0.079
ATP5IF1 (UniProt Q9UII2),-0.035,0.009,-0.005,0.021,-0.041,-0.078,-0.043,-0.022,-0.005,0.026
BRK1 isoform 2 (UniProt Q8WUW1),-0.055,-0.076,0.103,0.069,-0.02,0.044,-0.004,0.002,0.022,0.032
AGPS (UniProt O00116),0.126,0.012,0.013,-0.001,-0.084,0.02,0.041,-0.043,-0.033,0.06
BCLAF1 (UniProt Q9NYF8),0.012,-0.102,0.004,0.128,0.098,0.225,0.097,0.009,0.137,-0.071
ANAPC2 (UniProt Q9UJX6),0.031,-0.015,-0.001,0.069,-0.045,0.027,0.047,-0.049,0.042,0.022
BAIAP2 (UniProt Q9UQB8),-0.019,0.01,0.007,-0.012,0.041,0.021,0.068,0.048,0.029,0.048
ACADM isoform 2 (UniProt P11310),-0.018,-0.024,0.001,0.017,0.009,0.009,-0.015,-0.042,-0.033,0
AFG1L (UniProt Q8WV93),0.036,0.037,0.042,0.015,-0.122,0.115,0.041,-0.018,0.013,0.01
ASB6 (UniProt Q9NWX5),-0.085,-0.033,0.117,-0.175,0.125,-0.144,0.108,-0.039,0.108,0.031
ASH2L (UniProt Q9UBL3),0.018,-0.047,0.003,0.01,-0.003,0.057,0.071,-0.022,0.031,0.007
AGPAT5 (UniProt Q9NUQ2),-0.02,-0.009,0.012,-0.068,-0.061,0.008,0.095,-0.088,-0.05,0.015
ATL2 (UniProt Q8NHH9),0.022,-0.107,-0.013,0.029,0.037,-0.004,0.005,-0.104,0.023,0.019
BTAF1 (UniProt O14981),-0.033,0.07,-0.035,0.011,-0.064,-0.003,0.041,-0.018,0.009,0.038
BAP1 (UniProt Q92560),-0.067,-0.088,-0.149,-0.058,0.403 (active),-0.089,-0.055,0.085,0.495 (active),-0.019
ACP1 isoform 2 (UniProt P24666),0.008,-0.013,0.025,-0.008,0.08,0.031,0.026,0.043,0.058,0.074
ACSM3 (UniProt Q53FZ2),-0.069,-0.056,0.019,-0.029,-0.096,0.033,0.036,0.018,0.039,0.103
APLP2 (UniProt Q06481),0.088,-0.043,-0.003,-0.009,-0.053,-0.033,0.011,0.018,-0.041,-0.04
AAMP (UniProt Q13685),0,-0.006,-0.028,-0.04,0.012,-0.018,0.018,-0.041,0.033,-0.006
ATP1B3 (UniProt P54709),0,-0.015,-0.02,0.046,-0.065,0.005,-0.036,-0.018,-0.055,-0.021
ARFRP1 (UniProt Q13795),0.138,0.003,0.082,0.069,-0.048,0.033,0,0.046,0.012,-0.015
AGPAT1 (UniProt Q99943),-0.037,-0.029,-0.014,-0.03,-0.052,0.017,-0.004,0.004,0.005,0.047
ACTBL2 (UniProt Q562R1),0.238,0.243,-0.385,–,-0.049,0.139,-0.41,0.073,-0.342,0.161
ASS1 (UniProt P00966),-0.073,-0.015,-0.06,–,0.023,-0.042,0.003,0.004,0.031,-0.063
ANK2 (UniProt Q01484),-0.11,-0.031,0.019,0.026,–,-0.026,0.012,0.053,-0.047,0.031
ABCC5 (UniProt O15440),0.107,-0.033,0.035,-0.073,0.007,-0.183,-0.031,0.1,0.028,0.026
BDH2 (UniProt Q9BUT1),-0.051,-0.085,0.086,0.016,–,0.447 (active),-0.077,-0.019,-0.033,-0.019
ATP9B (UniProt O43861),-0.185,-0.007,-0.054,0.061,0.013,-0.05,0.01,-0.03,0.085,0.013
